The values below come from PubChem BioAssay (NCATS).

Molecules are shown by their SMILES. “And” between values parts separate entries of the source, which are not always exact repeats. Equal values may be shown once. Inconclusive results are not listed. Where a structure was tested more than once in an assay, its records may differ in their call. The source made the active and inactive calls. Unless noted, calls come from the whole dose curve; as a rule, active = well fitted curve in the direction sought with a large enough effect; inconclusive = small, poorly fitted or top-dose-only effect, or another doubt; inactive = no such curve, though single readings can be large; an effect the other way counts as inactive or inconclusive.

Experiment [1] can be described thus: Primary qHTS for small molecule stabilizers of the endoplasmic reticulum resident proteome: Secreted ER Calcium Modulated Protein (SERCaMP) assay (AID 1508630). Note: % is set by controls: 0 for no effect and ±100 for the full control effect. In a few lines: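 GLuc-SERCaMP-expressing SH-SY5Y cells, pretreated 16 h with compound, are challenged with thapsigargin to empty ER calcium stores; after 4 h, coelenterazine is added directly to the medium and luminescence is imaged.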
A general note: Quantitative high-throughput screening tests each substance at several concentrations.

The nature of experiment [2]: A High-Content qHTS Against Drug Library for the Identification of Small Molecules that Inhibit DYT1 Early Onset Primary Dystonia-Associated Cell Pathology (AID 1645839; calls by dose curve). A digest of the protocol:
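In this high-content image screen, delE TorsinA mislocalization in inducible Flp-In 293 cells is scored as %pathology, with cell count serving as the counterscreen. Compound exposure lasts 48 h under tetracycline induction in reduced-serum medium.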

The target in experiment [3] is Cytochrome P450 2C9 (Homo sapiens) (UniProt P11712). Description: Cytochrome P450 family 2 subfamily C member 9 (CYP2C9) small molecule antagonists: luciferase biochemical (cell-free) qHTS assay (AID 1645842; active = well fitted curve in the direction sought with a large enough effect in the repeat runs; an effect the other way counts as inactive or inconclusive; note: nearly all actives have a fitted effect of over 55% in size; note: potency is the fitted concentration of half-maximal effect; for activity change, negative = inhibition: % is set by controls: 0 for no effect and ±100 for the full control effect). A digest of the protocol:
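Luminescence, after 20 min with luciferin detection reagent, reflected CYP2C9 turnover during a 1 h NADPH-driven reaction at 37C. Enzyme-substrate mix contained 0.4% bovine serum albumin and was preincubated with compound 10 min at room temperature.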

A short description of experiment [4]: Primary qHTS for inhibitors of nuclear receptor binding SET domain protein 2 (NSD2) in an isogenic RCH-ACV NSD2 p.E1099K mutant (9B) (AID 1645876). Note: nearly all actives have a fitted effect of over 70% in size. Note: potency is the fitted concentration of half-maximal effect.
The nature of experiment [5]: Primary qHTS for inhibitors of nuclear receptor binding SET domain protein 2 (NSD2) in an RCH-ACV wild type WT cells (2C) (AID 1645877). Note: nearly all actives have a fitted effect of over 70% in size. Note: potency is the fitted concentration of half-maximal effect.
Experiment [6] concerns the target Cytochrome P450 3A4 (Homo sapiens) (UniProt P08684). The experiment is described as follows: Cytochrome P450 family 3 subfamily A member 4 (CYP3A4) small molecule antagonists: luciferase qHTS assay (AID 1645841; active = well fitted curve in the direction sought with a large enough effect in the repeat runs; an effect the other way counts as inactive or inconclusive; note: nearly all actives have a fitted effect of over 45% in size; note: potency is the fitted concentration of half-maximal effect). In a few lines:
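Luminescent CYP3A4 activity readout: compounds plus enzyme-substrate mix 10 min at room temperature, reaction started with NADPH regenerating system for 1 h, stopped with detection reagent, read after 20 min. Ketoconazole served as control.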

Experiment [7] concerns the target Rap guanine nucleotide exchange factor 3 (Homo sapiens) (UniProt O95398). Description: Confirmatory qHTS for antagonist of cAMP-regulated guanine nucleotide exchange factor 3 (EPAC1) (AID 1645880). Note: potency is the fitted concentration of half-maximal effect; nearly all actives have a fitted effect of over 55% in size. A digest of the protocol: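 Nucleotide exchange uses 100 nM EPAC1, 250 nM RAP1B-BODIPY-GDP and 50 uM GDP, with compounds in a concentration-titration series. After 5 min at room temperature, fluorescence (480 nm ex/540 nm em) is read every 5 min for 30 min. Data are normalized to control ATA and DMSO.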

Experiment [8] deals with Rap guanine nucleotide exchange factor 4 (Homo sapiens) (UniProt Q8WZA2). Description: Confirmatory qHTS for antagonist of cAMP-regulated guanine nucleotide exchange factor 4 (EPAC2) (AID 1645885). Note: potency is the fitted concentration of half-maximal effect; nearly all actives have a fitted effect of over 25% in size.
Experiment [9] has as its target Rap guanine nucleotide exchange factor 3 (Homo sapiens) (UniProt O95398). Description: Confirmatory qHTS for agonist of cAMP-regulated guanine nucleotide exchange factor 3 (EPAC1) (AID 1645881).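 Note: EPAC1 catalysed release of BODIPY-GDP from Rap1B seen as fluorescence loss; 100% = effect of cAMP agonist control; nearly all actives have a fitted effect of over 75% in size.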
For experiment [10], the target named is Rap guanine nucleotide exchange factor 4 (Homo sapiens) (UniProt Q8WZA2). Description: Confirmatory qHTS for agonist of cAMP-regulated guanine nucleotide exchange factor 4 (EPAC2) (AID 1645884).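 Note: nucleotide exchange releases bodipy-GDP from Rap1 and this lowers its fluorescence; % is set by controls: 0 for no effect and ±100 for the full control effect; nearly all actives have a fitted effect of over 65% in size.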
Experiment [11] concerns the target Catechol O-methyltransferase (Homo sapiens) (UniProt P21964). Description: Confirmatory Screen for Target Class Profiling of Small Molecule Inhibitors of Methyltransferases (AID 1745852; calls by dose curve). Conditions: MTase-Glo luminescence, SAH detection, recombinant enzyme; measured here: COMT max response; stronger effect = lower value.
Experiment [12] deals with Guanidinoacetate N-methyltransferase (Homo sapiens) (UniProt Q14353). The description is as above. Conditions: MTase-Glo luminescence, SAH detection, recombinant enzyme; at 57.3 µM (top of the series).
In experiment [13] the target is Nicotinamide N-methyltransferase (Homo sapiens) (UniProt P40261). The description is as above. The settings on record: MTase-Glo luminescence, SAH detection, recombinant enzyme; measured here: NNMT max response; stronger effect = lower value.
Experiment [14] has as its target Phenylethanolamine N-methyltransferase (Homo sapiens) (UniProt P11086). The description is as above. Conditions: MTase-Glo luminescence, SAH detection, recombinant enzyme; measured here: PNMT max response; stronger effect = lower value.
The target in experiment [15] is Cytochrome P450 2D6 (Homo sapiens) (UniProt P10635). The experiment is described as follows: Cytochrome P450 family 2 subfamily D member 6 (CYP2D6) small molecule antagonists: luciferase biochemical (cell-free) qHTS assay (AID 1645840; active = well fitted curve in the direction sought with a large enough effect in the repeat runs; an effect the other way counts as inactive or inconclusive; note: nearly all actives have a fitted effect of over 55% in size; note: potency is the fitted concentration of half-maximal effect). A digest of the protocol: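 P450-Glo luminescent screen: recombinant CYP2D6 enzyme–proluciferin substrate mix preincubated with compound 10 min at room temperature, then NADPH regeneration added for 1 h at room temperature. Detection reagent added for 20 min; luciferin light read as relative luminescence units.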

For a further experiment, the target named is Papain (Carica papaya) (UniProt P00784). The experiment is described as follows: Primary qHTS assay for inhibitors of the protease papain (AID 1645873).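 Note: papain turnover of Z-FR-AMC read as the AMC fluorescence gain over 10 min; % is set by controls: 0 for no effect and ±100 for the full control effect.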
The nature of experiment [16]: NCATS anti-infectives library activity on HEK293 viability as a counter-qHTS vs the C. elegans viability qHTS (AID 1745854).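 Note: HEK293 cells exposed to compounds for 24 hr before the viability read; % is set by controls: 0 for no effect and ±100 for the full control effect.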 In a few lines:
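Compounds were acoustically plated (several concentrations, 1:5, final up to 41.7 uM), then 1500 HEK293 cells added per well and incubated 24 hr at 37C, 5% CO2. CellTiter-Glo was added and luminescence read after 10 min.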

Sequence of Rap guanine nucleotide exchange factor 4 (Homo sapiens) (Q8WZA2 whole entry, looked up): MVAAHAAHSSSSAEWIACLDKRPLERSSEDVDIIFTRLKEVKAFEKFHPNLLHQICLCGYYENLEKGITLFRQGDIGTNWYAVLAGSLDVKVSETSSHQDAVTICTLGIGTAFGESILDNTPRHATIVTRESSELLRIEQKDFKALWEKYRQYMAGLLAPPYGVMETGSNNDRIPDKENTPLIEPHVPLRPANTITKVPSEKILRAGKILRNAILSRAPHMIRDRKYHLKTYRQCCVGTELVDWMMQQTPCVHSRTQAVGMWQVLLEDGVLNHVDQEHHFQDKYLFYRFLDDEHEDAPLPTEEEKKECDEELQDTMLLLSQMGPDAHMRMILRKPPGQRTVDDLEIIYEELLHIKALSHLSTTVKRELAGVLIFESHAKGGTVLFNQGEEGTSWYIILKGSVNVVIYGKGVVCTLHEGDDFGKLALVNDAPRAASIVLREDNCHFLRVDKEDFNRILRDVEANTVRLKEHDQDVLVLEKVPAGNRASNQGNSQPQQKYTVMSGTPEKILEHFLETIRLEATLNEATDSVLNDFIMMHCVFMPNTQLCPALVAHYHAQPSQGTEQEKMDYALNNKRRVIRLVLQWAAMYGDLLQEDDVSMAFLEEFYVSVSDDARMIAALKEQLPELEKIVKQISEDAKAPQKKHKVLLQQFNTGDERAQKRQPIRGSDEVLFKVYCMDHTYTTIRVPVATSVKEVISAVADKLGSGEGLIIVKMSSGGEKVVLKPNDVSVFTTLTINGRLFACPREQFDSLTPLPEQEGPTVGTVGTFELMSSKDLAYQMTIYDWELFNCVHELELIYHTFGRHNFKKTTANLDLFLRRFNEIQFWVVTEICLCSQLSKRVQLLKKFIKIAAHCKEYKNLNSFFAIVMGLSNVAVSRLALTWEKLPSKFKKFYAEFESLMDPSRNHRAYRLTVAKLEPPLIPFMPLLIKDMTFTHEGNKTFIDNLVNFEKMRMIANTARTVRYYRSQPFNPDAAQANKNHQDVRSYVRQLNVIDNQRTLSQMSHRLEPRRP
Sequence of Cytochrome P450 2D6 (Homo sapiens) (P10635 whole entry, looked up): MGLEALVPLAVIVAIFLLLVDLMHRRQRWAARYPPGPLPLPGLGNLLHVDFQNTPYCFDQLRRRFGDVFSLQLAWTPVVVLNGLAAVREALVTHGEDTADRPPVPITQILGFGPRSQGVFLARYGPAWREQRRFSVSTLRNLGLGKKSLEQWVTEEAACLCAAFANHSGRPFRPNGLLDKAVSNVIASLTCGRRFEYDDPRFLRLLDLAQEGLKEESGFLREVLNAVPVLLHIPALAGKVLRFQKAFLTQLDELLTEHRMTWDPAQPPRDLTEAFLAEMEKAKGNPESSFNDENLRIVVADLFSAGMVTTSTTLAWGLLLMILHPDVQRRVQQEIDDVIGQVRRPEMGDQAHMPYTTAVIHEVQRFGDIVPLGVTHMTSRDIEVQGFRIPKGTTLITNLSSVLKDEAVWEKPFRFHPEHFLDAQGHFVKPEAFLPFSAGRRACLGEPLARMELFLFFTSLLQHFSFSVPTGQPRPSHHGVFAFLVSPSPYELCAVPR
Sequence of Cytochrome P450 2C9 (Homo sapiens) (P11712 whole entry, looked up): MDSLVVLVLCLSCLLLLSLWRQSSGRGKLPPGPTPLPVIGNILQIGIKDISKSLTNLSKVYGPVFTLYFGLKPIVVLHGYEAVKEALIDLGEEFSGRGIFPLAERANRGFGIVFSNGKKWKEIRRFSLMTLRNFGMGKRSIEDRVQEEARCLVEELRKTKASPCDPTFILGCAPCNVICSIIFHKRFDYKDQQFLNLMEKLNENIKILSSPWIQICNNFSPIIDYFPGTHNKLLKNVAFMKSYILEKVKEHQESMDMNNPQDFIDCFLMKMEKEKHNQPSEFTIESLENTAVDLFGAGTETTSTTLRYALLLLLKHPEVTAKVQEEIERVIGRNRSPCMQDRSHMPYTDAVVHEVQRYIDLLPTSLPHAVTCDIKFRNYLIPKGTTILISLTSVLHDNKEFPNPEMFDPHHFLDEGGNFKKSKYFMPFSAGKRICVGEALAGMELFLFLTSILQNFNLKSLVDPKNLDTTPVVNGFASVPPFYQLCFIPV
Sequence of Papain (Carica papaya) (P00784 whole entry, looked up): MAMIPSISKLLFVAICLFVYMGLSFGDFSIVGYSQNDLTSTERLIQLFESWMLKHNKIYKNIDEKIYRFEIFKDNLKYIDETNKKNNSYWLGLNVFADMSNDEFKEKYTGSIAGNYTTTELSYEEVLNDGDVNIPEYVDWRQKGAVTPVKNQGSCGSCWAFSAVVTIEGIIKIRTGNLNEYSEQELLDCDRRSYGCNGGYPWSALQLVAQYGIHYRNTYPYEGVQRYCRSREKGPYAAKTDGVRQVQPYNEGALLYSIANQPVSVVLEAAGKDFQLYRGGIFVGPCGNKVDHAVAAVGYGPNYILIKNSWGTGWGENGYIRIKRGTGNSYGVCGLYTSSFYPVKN
Sequence of Nicotinamide N-methyltransferase (Homo sapiens) (P40261 whole entry, looked up): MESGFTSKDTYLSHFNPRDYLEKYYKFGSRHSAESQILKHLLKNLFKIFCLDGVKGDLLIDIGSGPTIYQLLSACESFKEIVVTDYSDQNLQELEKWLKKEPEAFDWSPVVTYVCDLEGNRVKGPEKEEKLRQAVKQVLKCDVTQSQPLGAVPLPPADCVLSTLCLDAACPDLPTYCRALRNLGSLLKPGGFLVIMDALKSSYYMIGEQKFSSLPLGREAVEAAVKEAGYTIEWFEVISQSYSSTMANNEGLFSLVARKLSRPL
Sequence of Phenylethanolamine N-methyltransferase (Homo sapiens) (P11086 whole entry, looked up): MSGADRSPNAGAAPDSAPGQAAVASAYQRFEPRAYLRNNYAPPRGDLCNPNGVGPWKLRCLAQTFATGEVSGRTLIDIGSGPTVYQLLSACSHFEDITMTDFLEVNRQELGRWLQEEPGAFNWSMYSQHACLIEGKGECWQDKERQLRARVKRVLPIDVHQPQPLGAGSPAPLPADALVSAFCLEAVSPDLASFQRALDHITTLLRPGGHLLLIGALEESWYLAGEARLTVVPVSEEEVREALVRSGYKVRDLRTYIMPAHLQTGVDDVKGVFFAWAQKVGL
Sequence of Rap guanine nucleotide exchange factor 3 (Homo sapiens) (O95398 whole entry, looked up): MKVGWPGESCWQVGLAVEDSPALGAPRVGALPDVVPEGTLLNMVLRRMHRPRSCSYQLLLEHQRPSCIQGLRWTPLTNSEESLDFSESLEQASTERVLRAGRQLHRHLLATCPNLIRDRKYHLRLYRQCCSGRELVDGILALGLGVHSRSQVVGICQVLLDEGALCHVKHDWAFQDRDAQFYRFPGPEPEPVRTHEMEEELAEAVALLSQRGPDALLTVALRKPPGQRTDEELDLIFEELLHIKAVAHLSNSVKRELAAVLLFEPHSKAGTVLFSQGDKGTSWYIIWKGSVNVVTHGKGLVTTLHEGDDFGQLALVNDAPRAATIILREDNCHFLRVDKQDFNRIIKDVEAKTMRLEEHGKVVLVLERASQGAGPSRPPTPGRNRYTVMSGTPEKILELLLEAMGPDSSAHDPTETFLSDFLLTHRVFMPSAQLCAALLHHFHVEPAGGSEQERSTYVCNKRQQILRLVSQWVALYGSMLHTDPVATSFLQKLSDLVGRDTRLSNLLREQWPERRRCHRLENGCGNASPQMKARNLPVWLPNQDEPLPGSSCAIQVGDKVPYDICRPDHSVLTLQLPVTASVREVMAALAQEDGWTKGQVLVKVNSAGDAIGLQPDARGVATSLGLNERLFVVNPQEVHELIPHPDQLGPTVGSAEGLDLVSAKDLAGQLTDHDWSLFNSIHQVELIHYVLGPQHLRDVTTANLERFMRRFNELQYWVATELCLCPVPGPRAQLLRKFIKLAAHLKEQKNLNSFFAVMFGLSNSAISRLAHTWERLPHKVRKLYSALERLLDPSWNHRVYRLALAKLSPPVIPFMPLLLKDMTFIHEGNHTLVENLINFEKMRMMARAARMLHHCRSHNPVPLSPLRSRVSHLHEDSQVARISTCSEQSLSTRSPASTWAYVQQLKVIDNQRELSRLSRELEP
Sequence of Catechol O-methyltransferase (Homo sapiens) (P21964 whole entry, looked up): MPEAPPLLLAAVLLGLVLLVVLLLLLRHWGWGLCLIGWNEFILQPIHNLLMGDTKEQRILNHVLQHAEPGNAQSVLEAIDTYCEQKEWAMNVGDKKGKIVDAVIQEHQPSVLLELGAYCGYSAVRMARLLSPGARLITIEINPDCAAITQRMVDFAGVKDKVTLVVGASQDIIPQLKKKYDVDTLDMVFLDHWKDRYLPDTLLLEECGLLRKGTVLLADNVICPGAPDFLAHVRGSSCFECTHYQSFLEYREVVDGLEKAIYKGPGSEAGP
Sequence of Cytochrome P450 3A4 (Homo sapiens) (P08684 whole entry, looked up): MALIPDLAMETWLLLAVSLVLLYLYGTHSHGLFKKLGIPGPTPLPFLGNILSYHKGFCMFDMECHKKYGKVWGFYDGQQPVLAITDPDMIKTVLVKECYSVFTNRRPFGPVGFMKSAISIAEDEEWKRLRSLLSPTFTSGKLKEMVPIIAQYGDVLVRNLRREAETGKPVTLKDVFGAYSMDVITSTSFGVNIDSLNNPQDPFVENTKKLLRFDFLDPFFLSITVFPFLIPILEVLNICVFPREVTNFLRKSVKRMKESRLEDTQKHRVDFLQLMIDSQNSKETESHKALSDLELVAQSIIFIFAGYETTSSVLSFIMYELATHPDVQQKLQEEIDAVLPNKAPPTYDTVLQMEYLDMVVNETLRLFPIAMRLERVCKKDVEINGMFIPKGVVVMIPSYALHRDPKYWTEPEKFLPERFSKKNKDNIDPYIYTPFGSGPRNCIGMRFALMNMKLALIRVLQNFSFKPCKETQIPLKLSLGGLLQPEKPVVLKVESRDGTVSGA

Consider `CCCCCCCC(=O)[O-].CCCCCCCC(=O)[O-].[Zn+2]`, for which the Potency entry in [1], in [2], in experiment [3], in experiment [4] and in experiment [5] was “inactive” throughout.

In the case of `Nc1c2ccccc2nc2ccccc12`, the Potency result in experiment [1], in [2] and in [3] was “inactive” throughout. The results for the Potency in experiment [4] and in experiment [5] were 3.76 µM (active) and 4.22 µM (active), respectively.

Turning to `COc1cc(NS(=O)(=O)c2ccc(N)cc2)nc(C)n1`, the Potency entry in experiment [1], in experiment [2], in experiment [3], in experiment [4] and in [5] was “inactive” in each case.

On to `O=C1CCCc2c(O)cccc21`, for which the Potency result in [1], in experiment [2], in experiment [3], in [4] and in [5] was “inactive” each time.

In the case of `CC(C)C(=O)OCc1cccc(OC(=O)[C@@H]2N3C(=O)[C@@H](NC(=O)Cc4ccccc4)[C@H]3SC2(C)C)c1`, the Potency entry in [1], in experiment [2], in experiment [4] and in [5] was “inactive” in each case. In addition, the Potency in experiment [3] was 24.5 µM (active).

For the compound `CCOC(=O)C(=O)CCc1ccccc1`, the Potency entry in [1], in [2], in experiment [4] and in [5] was “inactive” in each case.

Regarding `N#Cc1cc(NC(=O)C(=O)O)c(Cl)c(NC(=O)C(=O)O)c1`, the Potency entry in experiment [1], in experiment [2], in experiment [3], in experiment [4] and in [5] was “inactive” in each case.

Take `COc1ccccc1N1CCN(CC(O)COc2cc(OC)c(OC)c(OC)c2)CC1` (configuration not stated): the Potency result in experiment [1], in experiment [2], in [3], in [4] and in experiment [5] was “inactive” in each case.

`O=C1CC2(CCCC2)CC(=O)N1`: the Potency result in experiment [1], in [2], in [3], in experiment [4] and in experiment [5] was “inactive” each time.

As to `CC(CCc1ccc2c(c1)OCO2)NN` (configuration not stated), the Potency result in experiment [1], in experiment [2], in [4] and in experiment [5] was “inactive” each time. Also, the Potency in experiment [3] is 15.5 µM (active).

As to `C[C@H]1C[C@@H]2[C@H]([C@@H](O)C[C@@]3(C)[C@H]2CC[C@]3(O)C(=O)CO)[C@@]2(C)C=CC(=O)C=C12`, the Potency result in experiment [1], in experiment [2] and in experiment [4] was “inactive” each time. Besides, the Potency in experiment [5] is 26.6 nM (active) and 74.2 nM (active).

On to `C/C(=C1\CCOC(=O)S1)N(C=O)Cc1cnc(C)nc1N`, for which the Potency entry in experiment [1], in [2], in [4] and in [5] was “inactive” in each case.

For `Nc1ccc(C(=O)N2CC3CC(CN(Cc4ccccc4)C3)C2)cc1`, the Potency entry in experiment [1], in experiment [2], in [3], in experiment [4] and in experiment [5] was “inactive” throughout.

On to `CCS(=O)(=O)c1ccc(OC)c(C(=O)OC)c1`, for which the Potency entry in [1], in experiment [2], in [4] and in [5] was “inactive” each time.

`NC(=O)NC1N=C([O][Al])NC1=O` (configuration not stated): the Potency in experiment [6] is 5.49 µM (active).

For the compound `CC(=O)N(CC(O)CO)c1c(I)c(C(=O)NCCO)c(I)c(C(=O)NCC(O)CO)c1I` (configuration not stated), in experiment [6], the Potency entry was “inactive”.

Regarding `O=C(Nc1ccc(S(=O)(=O)N2CCOCC2)cc1)c1cc(Cl)ccc1NS(=O)(=O)c1ccc(Cl)s1`, the values for the Potency in experiment [7] and in experiment [8] were 35.2 µM (active) and 24.8 µM (active), respectively.

As for `COC(=O)C1=C(C)NC(COC(N)=O)=C(C(=O)OC(C)C)C1c1cccc(Cl)c1Cl` (configuration not stated), the Potency entry in experiment [9] and in experiment [10] was “inactive” throughout. Moreover, the Potency in experiment [8] is 44.1 µM (active).

With `C=CC[N+]1([C@H]2C[C@H]3[C@@H]4CC[C@H]5C[C@H](OC(C)=O)[C@@H](N6CCCCC6)C[C@]5(C)[C@H]4CC[C@]3(C)[C@H]2OC(=O)CC)CCCCC1`, the activity was -2.74% in [11], -7.38% in [13] and -11.5% in experiment [14]. In experiment [12], the activity change, negative = inhibition was found to be 0%.

For the compound `O=C(CS(=O)Cc1ccco1)NC/C=C\COc1cc(CN2CCCCC2)ccn1` (configuration not stated), the Potency entry in experiment [1], in experiment [3], in experiment [4] and in [5] was “inactive” in each case.

`COc1ccc(OC(=O)N(CC(=O)O)Cc2ccc(OCCc3nc(-c4ccccc4)oc3C)cc2)cc1`: the Potency result in experiment [1] is “inactive”. The Potency in experiment [3] is 17.4 µM (active).

`Cc1ccc2ccc(Cl)cc2n1`: the Potency result in experiment [1], in experiment [15], in [4] and in [5] was “inactive” throughout.

Take `CCOC(=O)C(=O)CCCCCCl`: the Potency entry in experiment [1], in [4] and in experiment [5] was “inactive” each time. Also, the Potency in [3] is 24.2 µM (active).

With `CC(=O)OCC[N+](C)(C)C`, the Potency result in experiment [1], in experiment [3], in experiment [4] and in experiment [5] was “inactive” in each case.

In the case of `CCCc1ccc(OCC(=O)N2CCN(C(=O)COc3ccc(CCC)cc3OC)CC2)c(OC)c1`, the Potency entry in [1], in experiment [15], in experiment [4] and in experiment [5] was “inactive” each time.

As for `NC(N)=NCCCCN=C(N)N`, the Potency entry in experiment [1] is “inactive”. Also, in the experiment with Papain (Carica papaya), the outcome is “inactive”.

`Brc1ccc([C@H]2CN3CCSC3=N2)cc1`: the Potency entry in [1], in experiment [4] and in [5] was “inactive” each time. Further, in the experiment with Papain (Carica papaya), the outcome is “inactive”.

Consider `CCOC(=O)Cn1cccc1-c1nc(-c2ccc(OC)cc2)c(-c2ccc(OC)cc2)s1`, for which the Potency entry in experiment [1], in experiment [15] and in [5] was “inactive” throughout. Also, the activity was -5.88% in [11], -5.59% in [13] and -4.51% in experiment [14]. In [12], the activity change, negative = inhibition is -8.59%.

As to `CC(=O)[C@H]1CC[C@H]2[C@@H]3C=CC4=CC(=O)CC[C@@]4(C)[C@@H]3CC[C@]12C`, the Potency entry in experiment [1] was “inactive”. The Potency is 15.5 µM (active) in experiment [15]; 13.3 µM (active) and inactive in [4]; 23.7 µM (active) and inactive in experiment [5].

On to `Cn1cnc2c(NCc3ccccc3)nc(NCCO)nc21`, for which the Potency entry in experiment [1] and in experiment [5] was “inactive” in each case. Further, the outcome with Papain (Carica papaya) is “inactive”.

With `CC[C@@H]([C@H](C)O)n1ncn(-c2ccc(N3CCN(c4ccc(OC[C@@H]5CO[C@@](Cn6cncn6)(c6ccc(F)cc6F)C5)cc4)CC3)cc2)c1=O`, the Potency entry in experiment [1], in experiment [15] and in [16] was “inactive” each time.

`Cc1cc(C(C)(C)C)c(O)c(C(C)(C)C)c1`: the Potency entry in experiment [1] and in experiment [3] was “inactive” in each case.

As to `CCCCC(CC)COC(=O)c1ccccc1C(=O)O` (configuration not stated), the Potency entry in [1] and in [4] was “inactive” throughout. Also, the Potency in experiment [3] was 6.26 µM (active).
